# Bioassay records deposited in PubChem by several laboratories.
# Plk1 PBD FP = inhibitors of human Plk1 polo box domain binding; P53350; Plk1 PBD phosphopeptide binding, fluorescence polarization; inhibition, %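 (tested at about 20 µM)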; hit rate 0.13% among 97,000; in the data active means inhibition above about 34%, passing the limit was not always enough
# PLK1 kinase inh = blocks human PLK1 kinase activity; recombinant PLK1 kinase, TR-FRET peptide phosphorylation; inhibition, % at 10 µM; hit rate 0.53% among 97,000; AID 619;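 active means inhibition of 50% or more in the single-concentration screen; inactive means inhibition below 50%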;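 further: 0% = DMSO max control and 100% = H-89 dihydrochloride min control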
# Pyk2 oligo antag = antagonists of human Pyk2 oligomerization | Q14289 | hit rate 0.83% among 99,000 | z-score (the deposit names both 25 µM and 10 µM) | Q293 cells, Pyk2 FERM NanoBiT luminescence; stronger effect = lower value;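 active means Z-score of -3 or lower, scaled per plate to the spread of control and sample wells; inactive means z-score above -3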;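 further: negative z-score means lost luminescence so less FERM oligomerization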
# LYP inh 2 = LYP (human) phosphatase inhibition | recombinant LYP catalytic domain, DiFMUP fluorescence | inhibition, % at 2 µM | hit rate 0.21% among 96,000 | AID 640;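 active means inhibition at 2 µM at or above a set limit, the screen mean plus 3 SD, cut at about 24% in these data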;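 further: 0% = DMSO with enzyme and 100% = enzyme fully blocked by orthovanadate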
# Target sequence (Q9Y2R2 whole entry, looked up, the tested form may be a part): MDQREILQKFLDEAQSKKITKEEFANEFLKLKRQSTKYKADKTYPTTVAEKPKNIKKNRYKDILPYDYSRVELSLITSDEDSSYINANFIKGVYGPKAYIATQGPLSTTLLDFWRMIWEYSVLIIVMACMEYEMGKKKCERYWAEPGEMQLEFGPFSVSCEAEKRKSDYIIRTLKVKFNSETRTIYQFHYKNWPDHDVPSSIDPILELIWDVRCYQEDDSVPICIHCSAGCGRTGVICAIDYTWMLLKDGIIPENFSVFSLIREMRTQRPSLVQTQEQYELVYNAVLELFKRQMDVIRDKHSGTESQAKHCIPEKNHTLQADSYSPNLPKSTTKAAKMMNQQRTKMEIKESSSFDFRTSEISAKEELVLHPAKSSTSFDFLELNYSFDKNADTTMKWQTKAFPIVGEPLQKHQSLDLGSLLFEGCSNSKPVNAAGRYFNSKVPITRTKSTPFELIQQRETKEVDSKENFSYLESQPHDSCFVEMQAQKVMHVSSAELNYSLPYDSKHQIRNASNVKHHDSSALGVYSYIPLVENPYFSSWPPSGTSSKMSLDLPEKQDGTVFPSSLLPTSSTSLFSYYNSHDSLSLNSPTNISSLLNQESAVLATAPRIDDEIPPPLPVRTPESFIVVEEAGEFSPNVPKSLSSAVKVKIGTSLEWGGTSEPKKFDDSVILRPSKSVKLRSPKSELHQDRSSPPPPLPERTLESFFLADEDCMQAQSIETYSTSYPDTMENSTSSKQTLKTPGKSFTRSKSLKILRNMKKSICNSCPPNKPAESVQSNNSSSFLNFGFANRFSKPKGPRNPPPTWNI
# LYP act = activators of human LYP (PTPN22) phosphatase | activation, % at 2 µM | recombinant LYP, DiFMUP fluorescence; 0 = plate median, 100 = signal doubled | Q9Y2R2 | hit rate 0.11% among 96,000;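 active means activation at 2 µM above a set limit, the mean plus 5 SD, cut at about 37% in these data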
# Numbers without * were called inactive; nt = no result shown. Most compounds without a hit are left out; they make up all but 1.7% or so of the library.
SMILES,Plk1 PBD FP,PLK1 kinase inh,Pyk2 oligo antag,LYP inh 2,LYP act
c1ccc2sc(SCc3ccc(-c4nnco4)cc3)nc2c1,11,3,0.68,8,-8
O=C(CSc1nnc2scc(-c3ccccc3)n12)Nc1nsc(-c2ccccc2)n1,-14,-10,-2.3,12,-17
CCN(CC)S(=O)(=O)c1cccc(C(=O)Nc2nc3cc4c(cc3s2)OCCO4)c1,nt,nt,-3.5*,nt,nt
CCOC(=O)c1ccc(NS(=O)(=O)N2CCCCCC2)cc1,-12,-13,-3.1*,-1,-4
O=C(CN1CCOCC1)Nc1nc(-c2ccc3c(c2)CCN3S(=O)(=O)c2ccccc2)cs1,-15,-6,-3*,6,-10
CCOC(=O)c1[nH]c(C)c(/C=N/O)c1C,-4,-11,-0.29,3,-2
CCSc1c(C(=O)NC)ccc2c1C(=O)c1ccccc1C2=O,15,-14,0.65,8,-6
Cc1nnc(SCC(=O)N2CCCCC2)n1CC1CCCO1 (stereo not given),-7,-9,1.5,7,-8
CCC(C)n1c(C)nc2c(c1=O)c1nc3ccccc3nc1n2CCC1=CCCCC1 (stereo not given),-7,0,-1.6,25*,-22
C=CCn1c(N)c(C(=O)Nc2ccc(C)c(C)c2)c2nc3ccccc3nc21,8,-12,-4*,0,4
CCn1c2ccccc2c2cc(N=C3SC(CC(=O)Nc4ccccc4)C(=O)N3C)ccc21 (stereo not given),-10,-14,-1.9,-13,11
CCOC(=O)c1[nH]c2ccccc2c1CCCN1C(=O)c2ccccc2C1=O,-4,-12,-3*,5,-2
N#CC1=C2SCN(c3ccccc3)CN2C(=O)CC1c1ccccc1Cl (stereo not given),8,56*,nt,1,-4
CCOC(=O)c1sc(NC(=O)C(CC)Sc2nc3ccccc3[nH]2)nc1C (stereo not given),-20,-9,-0.51,25*,-24
CN1C=CC2=C(C#N)C(N)C(C#N)(C#N)C(c3ccccc3)C2C1 (stereo not given),-14,4,-3.7*,-1,3
Cc1occc1-c1nnc(SCC(=O)N2CCc3ccccc32)o1,-14,-8,0.97,3,-7
Cc1ccc(Nc2cc(C)nn2-c2nc(C)cc(C)n2)cc1,-3,-8,-0.83,0,0
COc1ccc(N2CCN(C(c3cc(OC)ccc3OC)c3nnnn3Cc3ccco3)CC2)cc1 (stereo not given),nt,nt,-3.2*,nt,nt
COC(=O)c1sccc1NC(=O)c1ccc(Cl)s1,-7,-8,-0.33,-2,2
Cc1ccc2nc(N/N=C\c3ccc([N+](=O)[O-])o3)nc(-c3ccccc3)c2c1,-8,-12,-4*,16,-15
COCCn1c(SCc2ccc(C(=O)OC)o2)nnc1-c1c[nH]c2ccccc12,4,59*,nt,nt,nt
COc1cccc(C2=CC(c3ccccc3)n3ncnc3N2)c1 (stereo not given),-5,-5,nt,-21,18
C=CCNC(=S)NNC(=O)c1cccn(Cc2cccc(Cl)c2)c1=O,-4,-7,0.64,56*,-55
COc1ccccc1/C=C1\SC(=S)N(Nc2nc(C)cc(C)n2)C1=O,-9,-11,-3.8*,-9,12
Brc1ccc(C2=CC(c3cccs3)n3ncnc3N2)cc1 (stereo not given),-123,19,-3.5*,7,-4
SMILES,Plk1 PBD FP,PLK1 kinase inh,Pyk2 oligo antag,LYP inh 2,LYP act
COCCNC(=S)N/N=C(\C)c1ccc(-n2ccnc2)cc1,-8,-6,0.1,-13,14
CC(=O)c1ccc(NC(=O)c2cnn3ccccc23)cc1,14,-12,nt,8,-9
CCn1c(CSc2nc3ccccc3s2)nnc1SCC(=O)c1ccc(O)c(O)c1,17,-3,0.6,46*,-44
Cc1ccc([N+](=O)[O-])cc1NC(=O)CCCOc1ccccc1,6,-12,0.64,6,-2
Cc1ccc(Nc2cc(C)nn2-c2nc(C)cc(=O)[nH]2)cc1,9,6,-1.9,26*,-27
CC1=Nn2c(nnc2-c2cc(-c3ccccc3)n[nH]2)SC1,16,-5,0.65,3,0
Clc1ccc(Oc2ncnc3oc(-c4ccccc4)cc23)cc1,-7,-39,0.89,8,-4
Cc1onc(-c2c(F)cccc2Cl)c1C(=O)Nc1nc2c(s1)CCCC2,-13,-3,-3.6*,-11,6
O=C(CCCn1nnc(-c2cccnc2)n1)c1ccc(F)cc1,nt,nt,0.37,nt,nt
O=C(COC(=O)c1cc(=O)[nH]c2ccccc12)NC(=O)NC1CCCCC1,-5,-7,-3.7*,5,-5
O=C1CCC(c2ccccc2)N1C(=O)c1cccnc1 (stereo not given),-3,-8,1.6,6,-6
O=C(CCn1[nH]c(=O)c2ccccc2c1=O)N1CCOCC1,1,-2,-0.18,-8,7
O=C(NCC(c1cccnc1)N1CCN(c2ccccc2F)CC1)OCc1ccccc1 (stereo not given),-18,-2,-3.1*,-3,4
Cn1c(NC(=O)c2cccc(C(F)(F)F)c2)cc(=O)n(C)c1=O,-7,3,nt,-15,12
Cc1nn(C(=O)CCCC(=O)n2nc(C)c(Cl)c2C)c(C)c1Cl,-12,-9,nt,-13,12
S=C1NNC2(NN1)C1CC3CC(C1)CC2C3,-7,56*,0.9,-8,5
Cc1cccc(C)c1OCC(=O)Nc1oc(-c2ccccc2)c(-c2ccccc2)c1C#N,-34,-6,-3.5*,9,-9
NC(=O)c1ccsc1NC(=O)c1nc(-c2ccccc2)n(-c2ccccc2)n1,nt,nt,-4.4*,nt,nt
COc1ccc(S(=O)(=O)N2CC3CCCN3c3ccc(C(F)(F)F)cc32)cc1 (stereo not given),-15,-11,-2.5,14,-11
N#CCCn1nc(-c2ccccc2)cc1Nc1ccccc1NC(=O)c1cccs1,nt,nt,-1.4,nt,nt
CC1=C(C(=O)OCc2ccc3c(c2)OCO3)C(c2ccccc2OCc2ccccc2)NC(=O)N1 (stereo not given),-9,5,-3.2*,6,-3
CC(C)Oc1ccc(C(=O)NC2(C(F)(F)F)N=C3SCCN3C2=O)cc1 (stereo not given),-2,-14,-0.74,-8,8
COc1ccc(-c2cn3cccnc3n2)cc1NC(=O)c1ccc(Br)o1,32,4,-3.2*,5,-6
CCOC(=O)c1cnn(CCOC(=O)C2CC2)c1NC(=O)C1CC1,0,-2,0.08,-3,1
CCOC(=O)c1c(C)[nH]c(C)c1C(=O)COC(=O)CCOc1ccccc1OC,0,65*,-0.29,-2,1
O=C(CSc1nc2ccccc2o1)NCc1n[nH]c(=O)c2ccccc12,16,-8,0.72,-17,14
c1ccc(-c2ccc(C3=Nn4c(nnc4-c4cc(-c5ccccc5)n[nH]4)SC3)cc2)cc1,4,-14,-0.86,42*,-40
